# Measured values published in ChEMBL document CHEMBL3988442, “University of Dundee, Small-Polar-MMV Screening Library” (2021).
# The campaign covered roughly 66,000 compounds. About 960 (1.5%) showed an effect of 50% or more. What follows is part of a selection rich in strong results, with near analogues and random picks from the rest.
# Test system: Trypanosoma brucei
# Assay: Trypanosoma brucei 72 hour study
# Format: functional, organism-based
# Design: scale not given: in the data most compounds retested in dose-response had high values
smiles,measurement,setting,value
Cc1ccc(CN2C[C@@H]3CCCO[C@@H]3[C@H](N(C)Cc3ccco3)C2)o1.O=C(O)C(F)(F)F.O=C(O)C(F)(F)F,Percent Effect,"30 µM, 30.03 µM",25.08%
CCCN1CCCn2c(nc(CNC(=O)c3cnoc3C)cc2=O)C1.O=C(O)C(F)(F)F,Percent Effect,"30 µM, 30.03 µM",19.21%
Cn1ncc2c1CCCC2NCc1cccc(OC2CCCC2)c1 (stereo not drawn),Percent Effect,"30.3 µM, […]",65.11%
Cn1cc(-c2csc(N3CCSCC3)n2)cn1,Percent Effect,"30 µM, 30.03 µM",-20.97%
Cc1cc(N2CCC(N(C)C(=O)c3ccccc3F)CC2)nc(C)n1,Percent Effect,"30 µM, 30.03 µM",-12.35%
CC(C)NC(=O)c1csc(NC2CC2)n1,Percent Effect,"30 µM, 30.03 µM",-15.9%
CN(C)CC1(O)CCN(S(=O)(=O)c2cccc(F)c2)C1 (stereo not drawn),Percent Effect,"30.3 µM, […]",-12.71%
O=C(COc1ccccc1F)N1CCCCC1c1ccn2ccnc2n1 (stereo not drawn),Percent Effect,"30.3 µM, […]",-11.94%
Cc1ccc(C(=O)N2C[C@@H](OCc3cccnc3)[C@H]3OCCC[C@@H]32)o1.O=C(O)C(F)(F)F,Percent Effect,"30 µM, 30.03 µM",5.646%
CC1c2ncc(COc3cccnc3)n2CCN1Cc1cnn(C)c1.O=C(O)C(F)(F)F.O=C(O)C(F)(F)F (stereo not drawn),Percent Effect,"30.3 µM, […]",2.727%
CC(=O)N1CCC(NC(=O)Cc2csc(C(C)(C)C)n2)CC1,Percent Effect,"30.3 µM, […]",-5.92%
CSCCC(NC(N)=O)C(=O)NCc1c(C)nn(-c2ccccc2)c1C (stereo not drawn),Percent Effect,"30 µM, 30.03 µM",-20.96%
Cc1n[nH]cc1CNC1(c2ccc(F)cc2)CCCC1,Percent Effect,"30.3 µM, […]",-110.9%
CCC(CN1CCCC1)n1cncc1-c1cnn(-c2ccccc2)c1.Cl (stereo not drawn),Percent Effect,"30.3 µM, […]",-6.567%
COc1ccc(C2(NCc3c(C)nc4c(C)cccn34)CCCC2)cc1.O=C(O)CC(O)(CC(=O)O)C(=O)O,Percent Effect,"30.3 µM, […]",-8.607%
COc1ccnc(NC(=O)c2cscn2)c1,Percent Effect,"30 µM, 30.03 µM",7.926%
COCCN1CCC(CNC(=O)Nc2ccc(SC(F)(F)F)cc2)C1 (stereo not drawn),Percent Effect,"30.3 µM, […]",90.18%
CN1CC2(CCN(Cc3cccnc3)CC2)c2cccc(F)c21.Cl,Percent Effect,"30.3 µM, […]",100.8%
Cn1ncc(-c2cc(-c3cccc(O)c3)nc(N)c2C#N)c1C1CC1,Percent Effect,"30.3 µM, […]",47.44%
O=C(c1cc2cc(F)ccc2[nH]1)N1CCC(Nc2cccnn2)CC1,Percent Effect,"30.3 µM, […]",-6.499%
COc1cc(N2CC[C@@H]3O[C@H](C(=O)N(C)C)C[C@@H]32)ncn1.O=C(O)C(F)(F)F,Percent Effect,"30.3 µM, […]",-9.278%
CCOCC(=O)N1C[C@@H]2CCN(c3cnccn3)C[C@@H]2C1.O=C(O)C(F)(F)F,Percent Effect,"30.3 µM, […]",-17.39%
CN(C)[C@@H]1CN(Cc2ccc(O)cc2)C[C@H]1c1cn(C)c2ccccc12.Cl,Percent Effect,"30.3 µM, […]",10.26%
COc1cc(CN[C@@H]2COC[C@H]2Cc2cc(C)no2)cc(OC)c1.O=C(O)CC(O)(CC(=O)O)C(=O)O,Percent Effect,"30.3 µM, […]",16.22%
CN1CCCC[C@@H]2[C@H]1[C@@H](c1ccccc1)CCN2C(=O)c1ccccc1,Percent Effect,"30.3 µM, […]",97.59%
O=C(N1CCOCC1CO)C1(c2cccs2)CCCC1 (stereo not drawn),Percent Effect,"30.3 µM, […]",-27.69%
Cc1ccc(CN2CCC3(CC2)CN(C(=O)c2cnccn2)CCO3)o1.O=C(O)C(F)(F)F,Percent Effect,"30.3 µM, […]",-12.58%
CCC(C)N(Cc1ccsc1)C(=O)c1ccc2[nH]nnc2c1 (stereo not drawn),Percent Effect,"30 µM, 30.03 µM",2.149%
CCCNC(=O)c1nn(CC)cc1NC(=O)c1cn(C)nc1C,Percent Effect,"30.3 µM, […]",26.24%
CCN1CCCC(O)(c2nc(C)c(CCOc3ccccc3F)s2)CC1 (stereo not drawn),Percent Effect,"30.3 µM, […]",-7.056%
CN(C)c1ncc(C(=O)N2C[C@H]3C[C@H](Oc4ccccc4)C[C@H]3C2)cn1,Percent Effect,"30.3 µM, […]",8.214%
COc1ncc(CN(CCCN2CCOCC2)Cc2ccc(C)o2)cn1.O=C(O)CC(O)(CC(=O)O)C(=O)O,Percent Effect,"30.3 µM, […]",-12.51%
CCO[C@@H]1CCN(c2ccc(C)nn2)[C@@H]1Cc1cnn(C)c1,Percent Effect,"30.3 µM, […]",-24.65%
Fc1ccccc1CN(CCCn1ccnc1)CC1CCOC1.O=C(O)CC(O)(CC(=O)O)C(=O)O (stereo not drawn),Percent Effect,"30.3 µM, […]",-0.3397%
Cc1cc(CCC(=O)O)nc(C2CCCN2c2ccnc(C)n2)n1 (stereo not drawn),Percent Effect,"30.3 µM, […]",3.845%
Cl.Cl.c1cn(-c2cnc(C3CCNCC3)cn2)cn1,Percent Effect,"30.3 µM, […]",-23.68%
CC(C)(C)c1ccc(OCC(N)=O)c(CN2C[C@H]3C[C@H](O)C[C@H]3C2)c1,Percent Effect,"30.3 µM, […]",-10.55%
COc1ccc(C(=O)N2C[C@@H](NC(=O)N(C)C)[C@H](C(C)C)C2)c(OC)n1,Percent Effect,"30 µM, 30.03 µM",-11.49%
Cc1cc(CN(C)C2CCCN(Cc3noc(C)n3)C2)no1 (stereo not drawn),Percent Effect,"30.3 µM, […]",-25.02%
Cc1nc(CN(C)C2CCN(Cc3nc4ccccc4s3)C2)no1 (stereo not drawn),Percent Effect,"30 µM, 30.03 µM",13.35%
CN(Cc1cscn1)C1CCCN(Cc2noc(C3CC3)n2)C1 (stereo not drawn),Percent Effect,"30 µM, 30.03 µM",-28.03%
Cc1nc(CN(C)C2CCN(Cc3ccc4ccccc4n3)C2)no1 (stereo not drawn),Percent Effect,"30.3 µM, […]",99.64%
Cc1nc(CN(C)C2CCN(Cc3nc4ccccc4n3C)C2)no1 (stereo not drawn),Percent Effect,10 µM,-9.408%
same,Percent Effect,"30.3 µM, […]",44.6%
Cc1nc(CN2CCCC(N(C)Cc3cscn3)C2)no1 (stereo not drawn),Percent Effect,"30 µM, 30.03 µM",106.7%
Cc1occc1C(=O)N1C[C@@H]2OCCN(c3ncccn3)[C@@H]2C1.O=C(O)C(F)(F)F,Percent Effect,"30.3 µM, […]",-9.285%
CCOCC1c2c(cnn2CC2CC2)CCN1Cc1nccs1.O=C(O)C(F)(F)F.O=C(O)C(F)(F)F (stereo not drawn),Percent Effect,"30.3 µM, […]",-3.24%
Cc1ccccc1SC1CCN(C(=O)C2CNCC(=O)N2)CC1 (stereo not drawn),Percent Effect,"30.3 µM, […]",6.741%
C[C@@]1(O)CCN(Cc2cc[nH]n2)C[C@H]1Oc1cccc(F)c1,Percent Effect,"30.3 µM, […]",13.98%
CNC(=O)CN1CCOCC2(C1)CN(C(=O)C(C)C)CCO2.O=C(O)C(F)(F)F (stereo not drawn),Percent Effect,"30 µM, 30.03 µM",-6.033%
COc1cccc(CN2CCCC2c2c(C)nn(C)c2C)c1 (stereo not drawn),Percent Effect,"30 µM, 30.03 µM",-36.92%
CN(C)CCn1ccc2cc(NC(=O)NCc3ncnn3C)ccc21,Percent Effect,"30.3 µM, […]",-3.411%
CS(=O)(=O)N1CCO[C@H]2[C@@H](Oc3ncccc3F)CC[C@@H]21.O=C(O)C(F)(F)F,Percent Effect,"30.3 µM, […]",12.73%
CCCc1cc(C(=O)N2CC(c3ccncc3)C2)ccn1,Percent Effect,"30.3 µM, […]",-10.84%
O=C(O)C(F)(F)F.c1ccc(N2CCCC3(COCCN(c4nccs4)C3)C2)nc1 (stereo not drawn),Percent Effect,"30 µM, 30.03 µM",23.77%
NCC(c1ccc(Cl)cc1)N1CCc2sccc2C1 (stereo not drawn),Percent Effect,"30.3 µM, […]",100.3%
CC1=C(C#N)C(=O)NC(=O)/C1=C\c1c(C)nn(-c2ccccc2)c1O,Percent Effect,"30.3 µM, […]",8.75%
Cc1ccc(C(=O)N2CCCCC2CNC(N)=O)cc1F (stereo not drawn),Percent Effect,"30.3 µM, […]",53.34%
CCCNCc1cc2c(C)cc(C)cc2n2c(=O)n(C)nc12,Percent Effect,"30.3 µM, […]",24.54%
CCCN1C[C@H](NC(=O)c2ccccc2F)[C@@H](c2ccc(OC)cc2)C1,Percent Effect,"30.3 µM, […]",-8.438%
O=C1CC(N(C(=O)c2csc(-c3ccccc3)n2)C2CC2)C(=O)N1 (stereo not drawn),Percent Effect,"30 µM, 30.03 µM",9.836%
Cn1cccc1C(O)CNS(=O)(=O)c1ccccc1F (stereo not drawn),Percent Effect,"30.3 µM, […]",21.76%
CN(C)C(=O)CN1C(=O)CCC12CCN(Cc1cccs1)CC2.O=C(O)C(F)(F)F,Percent Effect,"30.3 µM, […]",-53.05%
Fc1ccc(CN2CCC3(CCCN(c4nncs4)C3)C2)cc1.O=C(O)C(F)(F)F (stereo not drawn),Percent Effect,"30.3 µM, […]",-195.3%
COCCN1C(=O)[C@H]2CC[C@@H]1CN(S(=O)(=O)c1ccc(C#N)cc1)C2,Percent Effect,"30.3 µM, […]",-35.87%
O=C(Cc1cccc(F)c1)N1CCc2ncnc(NC3CC3)c2CC1.O=C(O)C(F)(F)F,Percent Effect,"30.3 µM, […]",-65.72%
Cc1cccc(CNC2CCCc3c2cnn3Cc2ccccc2)c1.Cl (stereo not drawn),Percent Effect,"30.3 µM, […]",96.36%
Cl.O=c1c2sccc2nc2n1CCN(Cc1ccc(F)c(F)c1)CC2,Percent Effect,"30.3 µM, […]",15.73%
FC1(F)CCN(Cc2ccccn2)CC12CCN(c1ncccn1)C2.O=C(O)C(F)(F)F (stereo not drawn),Percent Effect,"30.3 µM, […]",-64.14%
Cc1ccc(C)c(OCc2nnc(SCC3CCCN(C)C3)o2)c1 (stereo not drawn),Percent Effect,"30.3 µM, […]",77.52%
COc1ccc(C2Nc3cc(Cl)ccc3C3=NCCN32)cc1CO (stereo not drawn),Percent Effect,"30.3 µM, […]",83.77%
Cc1ccc(C(=O)NCc2ccnc(C3CCCOC3)n2)s1 (stereo not drawn),Percent Effect,"30.3 µM, […]",49.43%
Cc1ccc2c(n1)N(CCN(C)C)CCN(C(=O)c1ccc[nH]1)C2.O=C(O)C(F)(F)F.O=C(O)C(F)(F)F,Percent Effect,"30 µM, 30.03 µM",4.99%
COc1cccc([C@@H]2N[C@H](c3nccs3)Cc3ccsc32)c1OC,Percent Effect,"30.3 µM, […]",100.1%
Cc1cc(C)c(-n2cccn2)c(CN2CCOCC(CN(C)C)C2)c1 (stereo not drawn),Percent Effect,"30.3 µM, […]",-14.72%
CC1(C)CNC(=O)c2nc(-c3n[nH]c(=O)[nH]3)[nH]c2C1,Percent Effect,"30 µM, 30.03 µM",-63.36%
CN(CCO)CC1COCCN1C(=O)CCC1CCCC1.O=CO (stereo not drawn),Percent Effect,"30 µM, 30.03 µM",-33.47%
Cc1cc(SCC(=O)O)nc2nn(CC(F)F)c(C)c12,Percent Effect,"30.3 µM, […]",-20.88%
FC1(F)CCN(Cc2cccnc2)CC12CCN(c1ccccc1)C2.O=C(O)C(F)(F)F.O=C(O)C(F)(F)F.O=C(O)C(F)(F)F (stereo not drawn),Percent Effect,"30.3 µM, […]",100.3%
Cc1ccc(N2CCc3c(CN(C)Cc4ccco4)cncc3C2)nn1.Cl.Cl,Percent Effect,"30.3 µM, […]",-4.486%
CN(C)S(=O)(=O)N1CCC2(COCc3cnc(NCC4CC4)nc32)C1 (stereo not drawn),Percent Effect,"30 µM, 30.03 µM",-49.38%
O=C(NCCc1ccn(-c2ccc(F)cc2)n1)C1CCCOC1 (stereo not drawn),Percent Effect,"30.3 µM, […]",101.3%
O=C1CC(N(C(=O)Cc2csc(-c3ccccc3)n2)C2CC2)C(=O)N1 (stereo not drawn),Percent Effect,"30 µM, 30.03 µM",106%
COc1ccc(CNC(=O)NCc2c(C)cc(C)[nH]c2=O)cc1,Percent Effect,"30 µM, 30.03 µM",50.39%
Cc1cc(C)c2cc(CNCc3ccc(C)o3)c3nn(C)c(=O)n3c2c1,Percent Effect,"30.3 µM, […]",-8.702%
O=C(NCc1ccnc(C2CCCOC2)n1)c1cccs1 (stereo not drawn),Percent Effect,"30.3 µM, […]",-2.313%
Clc1ccc(C2NCCc3cc4c(cc32)OCCO4)cc1 (stereo not drawn),Percent Effect,"30.3 µM, […]",-20.9%
COc1cc2c(c(OC)c1OC)CCN(CCN1CCCCC1)CC2,Percent Effect,"30 µM, 30.03 µM",-20.4%
Cc1ccc(C2COCCN2C(=O)c2ccc(F)c(F)c2)o1 (stereo not drawn),Percent Effect,"30 µM, 30.03 µM",29.67%
CC(C)Nc1ccnc(N2Cc3cnc(C(C)(C)C)nc3C2)n1,Percent Effect,"30 µM, 30.03 µM",-43.35%
CCCc1cc(C(=O)N2C[C@H]3CC=C(C)C[C@H]3C2)ccn1,Percent Effect,"30.3 µM, […]",56.41%
CN1CCCc2c1nc1c(c2N)CCCC1.O=C(O)C(=O)O,Percent Effect,"30.3 µM, […]",6.357%
CNCCNc1nccc(-c2cn(C)nc2C)n1,Percent Effect,"30.3 µM, […]",-7.529%
